Consider 16 compounds from PubChem BioAssay (NCI).

This is part of a sample that, as a whole, favours compounds with a hit. Of some 83,000 tested, about 20% had one in any assay.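 Single-concentration screen, 48 h exposure, 96-well plates. Endpoint: percent growth. Below 10 = active.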 Values without a mark were called inactive. Active and inactive are the calls of the source.

Test systems include RPMI-8226 leukemia; OVCAR-8 ovarian; OVCAR-5 ovarian; OVCAR-4 ovarian; SK-OV-3 ovarian; IGROV1 ovarian; OVCAR-3 ovarian; HS 578T breast; NCI/ADR-RES ovarian.
Holding throughout (assay): NCI-60 one-dose screen, 48 h (100 = growth as untreated, 0 = no growth, -100 = all killed)
What all share (details): 10 µM unless noted

With `Nc1c(Cl)cc([N+](=O)[O-])cc1Br`, the growth in the assay with RPMI-8226 leukemia was 86.8%; with OVCAR-8 ovarian, 93.9%; in the assay with OVCAR-5 ovarian, 103%; with OVCAR-4 ovarian, 102%; in the assay on SK-OV-3 ovarian, 110%; in the assay on IGROV1 ovarian, 114%. Besides, the growth with OVCAR-3 ovarian was 102%; in the assay with HS 578T breast, 105%; in the assay with NCI/ADR-RES ovarian, 95%.

Turning to `Cc1ccc2[nH]c(=S)n(-c3ccc(S(=O)(=O)Nc4ccc(Cl)nn4)cc3)c(=O)c2c1`, the growth in the assay with RPMI-8226 leukemia was 103%; with OVCAR-8 ovarian, 97.7%; in the assay with OVCAR-5 ovarian it was 103%; in the assay on OVCAR-4 ovarian, 110%; in the assay with SK-OV-3 ovarian, 108%; in the assay with IGROV1 ovarian it was 105%. Further, the growth in the assay with OVCAR-3 ovarian was 108%; in the assay on HS 578T breast it was 94.4%; in the assay with NCI/ADR-RES ovarian, 103%.

With `Cc1cc2nc(-c3ccccc3)c(-c3ccccc3)nc2cc1C`, the growth with RPMI-8226 leukemia was 88.1%; with OVCAR-8 ovarian, 108%; in the assay with OVCAR-5 ovarian it was 115%; in the assay on OVCAR-4 ovarian, 98.9%; in the assay with SK-OV-3 ovarian it was 108%; in the assay on IGROV1 ovarian, 112%. Further, the growth was 113% in the assay with OVCAR-3 ovarian, 118% in the assay with HS 578T breast and 93.1% in the assay with NCI/ADR-RES ovarian.

As to `C=C1C(=O)O[C@H]2[C@H]1CC/C(CNC(=O)/C=C/c1ccc(Br)cc1)=C\CC[C@@]1(C)O[C@@H]21`, the growth is -33.7% (active) with RPMI-8226 leukemia; 2.52% (active) in the assay with OVCAR-8 ovarian; -51.4% (active) in the assay with OVCAR-5 ovarian; 44.7% with OVCAR-4 ovarian; 46.6% in the assay with SK-OV-3 ovarian; -27.9% (active) with IGROV1 ovarian. The growth in the assay on OVCAR-3 ovarian is -91.4% (active); in the assay with HS 578T breast, -7.13% (active); in the assay with NCI/ADR-RES ovarian, 38.5%.

Regarding `O=C(Nc1ccccc1)Oc1ccccc1-c1ccccc1`, the growth was 96.5% with RPMI-8226 leukemia; 98.4% in the assay with OVCAR-8 ovarian; 90.5% in the assay on OVCAR-5 ovarian; 103% in the assay on OVCAR-4 ovarian; 80.1% with SK-OV-3 ovarian; 107% in the assay with IGROV1 ovarian. The results for the growth in the assay with OVCAR-3 ovarian, in the assay on HS 578T breast and in the assay with NCI/ADR-RES ovarian were 106%, 93.3% and 99.9%, respectively.

On to `CCNNC(=O)[C@@H]1[C@H](c2cc(OC)c(OC)c(OC)c2)c2cc3c(cc2[C@H](O)[C@H]1CO)OCO3`, for which the growth in the assay on RPMI-8226 leukemia is 32.8%; in the assay with OVCAR-8 ovarian, -13.3% (active); in the assay with OVCAR-5 ovarian, 33.6%; in the assay on OVCAR-4 ovarian it was 35.2%; with SK-OV-3 ovarian it was 1.47% (active); with IGROV1 ovarian, 20.8%. For the same compound, the results for the growth in the assay on OVCAR-3 ovarian, in the assay on HS 578T breast and in the assay with NCI/ADR-RES ovarian were -47.8% (active), 23.1% and -13.7% (active), respectively.

As for `COc1cnccc1-c1nc2ccc3[nH]ncc3c2c2c1CCCC2`, the growth in the assay with RPMI-8226 leukemia is 61.6%; with OVCAR-8 ovarian, 69.1%; in the assay with OVCAR-5 ovarian, 74.8%; in the assay with OVCAR-4 ovarian, 85.9%; with SK-OV-3 ovarian, 41.9%; in the assay with IGROV1 ovarian, 33.4%. Further, the results for the growth in the assay with OVCAR-3 ovarian, in the assay with HS 578T breast and with NCI/ADR-RES ovarian were 84.3%, -1.02% (active) and 64.2%, respectively.

In the case of `CC(C)C1C2=C(NCCN1C(=O)Cc1ccccc1)C(C)(C)N(Cc1ccccc1)C2=O` (centres undefined), the growth was 102% with RPMI-8226 leukemia; 100% in the assay with OVCAR-8 ovarian; 102% in the assay with OVCAR-5 ovarian; 104% in the assay on OVCAR-4 ovarian; 93.5% with SK-OV-3 ovarian; 98.8% with IGROV1 ovarian. The values for the growth in the assay with OVCAR-3 ovarian, with HS 578T breast and with NCI/ADR-RES ovarian were 102%, 103% and 99%, respectively.

On to `COc1ccc(C(=O)c2cc3c(N)c(C(=O)Nc4ccc(Cl)cc4)sc3nc2C)cc1`, for which the growth is 74.6% in the assay with RPMI-8226 leukemia; 50.2% in the assay on OVCAR-8 ovarian; 86.7% in the assay on OVCAR-5 ovarian; 21.5% in the assay on OVCAR-4 ovarian; 73.5% in the assay on SK-OV-3 ovarian; 90.6% in the assay with IGROV1 ovarian. For the same compound, the growth in the assay with OVCAR-3 ovarian is 73.3%; in the assay with HS 578T breast, 60.3%; in the assay with NCI/ADR-RES ovarian, 75.3%.

For `O=C1Nc2c(ccc(Cl)c2Cl)/C1=C/c1ccccn1`, the growth was 107% in the assay with RPMI-8226 leukemia; 81% in the assay with OVCAR-8 ovarian; 85.1% in the assay with OVCAR-5 ovarian; 76.5% with OVCAR-4 ovarian; 94% in the assay with SK-OV-3 ovarian; 73.1% in the assay on IGROV1 ovarian. Besides, the growth was 84.6% with OVCAR-3 ovarian, 63.9% in the assay on HS 578T breast and 82.5% in the assay on NCI/ADR-RES ovarian.

On to `COc1ccc(-n2cc(-c3cc(OC)c(OC)c(OC)c3)n(C(C)=O)c2=O)cc1`, for which the growth was 123% in the assay with RPMI-8226 leukemia; 91.8% in the assay on OVCAR-8 ovarian; 78.3% in the assay with OVCAR-5 ovarian; 79.9% with OVCAR-4 ovarian; 94.6% in the assay with SK-OV-3 ovarian; 107% in the assay with IGROV1 ovarian. The growth in the assay with OVCAR-3 ovarian was 108%; with HS 578T breast it was 92.3%; in the assay with NCI/ADR-RES ovarian, 100%.

Take `Cc1[nH]n(-c2cccc(Cl)c2)c(=O)c1/C=C1\C=Nc2ccc(Br)cc21`: the growth with RPMI-8226 leukemia was 14.1%; in the assay with OVCAR-8 ovarian, 9.67% (active); in the assay with OVCAR-5 ovarian it was 30.5%; with OVCAR-4 ovarian, -89.9% (active); in the assay on SK-OV-3 ovarian, -25% (active); in the assay with IGROV1 ovarian, 19.3%. Also, the growth with OVCAR-3 ovarian is -47.2% (active); in the assay with HS 578T breast, 0.668% (active); in the assay on NCI/ADR-RES ovarian it was 16.3%.

In the case of `COc1cccc(/C=C2\COc3ccc(-c4ccccc4)cc3C2=O)c1`, the growth was -31.4% (active) in the assay with RPMI-8226 leukemia; 3.02% (active) with OVCAR-8 ovarian; 49.6% in the assay with OVCAR-5 ovarian; 65.2% with OVCAR-4 ovarian; 74.3% with SK-OV-3 ovarian; 4.34% (active) with IGROV1 ovarian. Further, the results for the growth with OVCAR-3 ovarian, with HS 578T breast and in the assay with NCI/ADR-RES ovarian were -44% (active), -9.75% (active) and 5.38% (active), respectively.

With `C=C(C)[C@@H]1CC[C@]2(CO)CC[C@]3(C)[C@H](CC[C@@H]4[C@@]5(C)CCCNC(C)(C)[C@@H]5CC[C@]43C)[C@@H]12`, the growth with RPMI-8226 leukemia is -36.9% (active); with OVCAR-8 ovarian, 23.5%; in the assay with OVCAR-5 ovarian, 75%; in the assay with OVCAR-4 ovarian, 31.8%; in the assay on SK-OV-3 ovarian, 92.2%; in the assay with IGROV1 ovarian, 36.3%. The growth in the assay with OVCAR-3 ovarian was 44.4%; in the assay with HS 578T breast, 46.8%; with NCI/ADR-RES ovarian, 44.8%.

For `NS(=O)(=O)c1cccc(NC(=O)C(=O)C2C(=O)Nc3ccccc32)c1` (centres undefined), the growth in the assay on RPMI-8226 leukemia is 47.7%; in the assay with OVCAR-8 ovarian, 106%; in the assay with OVCAR-5 ovarian, 96%; in the assay on OVCAR-4 ovarian it was 102%; in the assay with SK-OV-3 ovarian it was 106%; in the assay with IGROV1 ovarian it was 76.4%. Further, the growth in the assay with OVCAR-3 ovarian was 96.6%; in the assay with HS 578T breast, 101%; in the assay with NCI/ADR-RES ovarian, 97.5%.

As for `O=c1[nH]nc(-c2ccc(Br)cc2)cc1Cc1ccc(O)cc1`, the growth in the assay on RPMI-8226 leukemia was 53.8%; in the assay on OVCAR-8 ovarian, 92.7%; in the assay on OVCAR-5 ovarian it was 106%; in the assay on OVCAR-4 ovarian, 97.6%; in the assay on SK-OV-3 ovarian, 92.9%; in the assay with IGROV1 ovarian, 82.4%. Further, the growth in the assay with OVCAR-3 ovarian was 92.4%; with HS 578T breast, 64.1%; in the assay with NCI/ADR-RES ovarian, 71%.
